Measured values reported in PubChem BioAssay (Tox21).
Several values for one entry are separate records, joined by “and”; a condition that tells them apart may be missing. Identical values can stand only once. Inconclusive results are not listed. Where a structure was tested more than once in an assay, its records may differ in their call. Activity calls are given as the source filed them. Calls follow the shape of the dose curve; as a rule, active = well fitted cell-killing curve with a large enough effect in the repeat runs; inconclusive = weak or mixed curves; inactive = flat fitted curve, though single readings scatter.

Assay: qHTS RealTime-Glo MT Cell Viability Assay in HepG2 cells - 16 hour (AID 1224885); also: nearly all actives have a fitted effect of over 50% in size
Conditions: RealTime-Glo luminescence; series mostly up to 76.8 µM; activity change, negative = cytotoxic: at the top concentration
From the text: U.S. Tox21 Program National Center for Advancing Translational Sciences [NCATS] NIH Chemical Genomics Center [NCGC] U.S. Environmental Protection Agency [EPA] National Institutes of Environmental Health Sciences [NIEHS] National Toxicology Program [NTP] U.S. Food and Drug Administration [FDA] Tox21 Assay Overview: Measure of cell viability is critical in the cell-base assay. Analysis of cell viability is necessary for the characterization of cell responses to cytotoxic drugs and environmental stress. A RealTime-Glo MT Cell Viability Assay to monitor cell viability in real time of continues cell culture during 40 hours of compound treatment was used to screen Tox21 10K library compounds in HepG2 cells. The RealTime-Glo MT Cell Viability Assay is a nonlytic, homogeneous, bioluminescent method to measure cell viability in real time using a simple, plate-based method. The assay involves adding NanoLuc luciferase and a cell-permeant prosubstrate to cells in culture. Viable cells reduce the proprietary prosubstrate to generate a substrate for NanoLuc luciferase. This substrate diffuses from cells into the surrounding culture medium, where it is rapidly used by the NanoLuc Enzyme to produce a luminescent signal. The signal correlates with the number of viable cells, making the assay well suited for cytotoxicity studies.
Tox21 Assay Protocol Summary: The mixture of HepG2 cell suspension and reagents were dispensed at 600cells/6 ul/well in 1536-well tissue culture treated black solid bottom plates using a Multidrop dispenser. After the assay plates were incubated at a 37 C/5% CO2 incubator for 5 hours, 23 nL of compounds dissolved in DMSO, positive and negative controls was transferred to the assay plate by a pintool work station. The plates were incubated at 37 C for 40 hours. The luminescence intensity were measured at 0h, 8h, 16h, 24h, 32h and 40h time points using ViewLux plate reader during compound treatment.
% is scaled to controls: 0 for no effect and ±100 for the full control effect; potency is read from the fitted curve at half-maximal effect.

Row | SMILES | activity change, negative = cytotoxic | Potency
1 | CN1C(=O)c2ccc([N+](=O)[O-])cc2C1=O | 0.908% (inactive) | 
2 | C=CC(=O)OCCCCCCCC | 3.99% (inactive) | 
3 | NC(=Nc1ccccc1)Nc1ccccc1 |  | inactive
4 | CCCCN(CCO)CCCC | -0.337% (inactive) | 
5 | CCN(CC)C(=O)Nc1ccc(OCC(O)CNC(C)(C)C)c(C(C)=O)c1 (stereo not given) | -4.9% [at 35.3 µM] (inactive) | 
6 | CC(C)(C)NCC(O)c1cc(O)cc(O)c1 (stereo not given) | -0.181% [at 35.3 µM] (inactive) | 
7 | CCCCC/C=C/CC1CC(=O)OC1=O (stereo not given) | 2.3% (inactive) | 
8 | O=C(O)c1cccc(C(=O)O)c1 |  | inactive
9 | Oc1c(Cl)cc(Cl)cc1Sc1cc(Cl)cc(Cl)c1O |  | inactive
10 | CC(=O)OCC1=C(C(=O)O)N2C(=O)[C@@H](NC(=O)Cc3cccs3)[C@H]2SC1 | 4.27% [at 35.3 µM] (inactive) | 
11 | Cc1cccc([N+](=O)[O-])c1C(=O)O | -0.327% (inactive) | 
12 | CC(=O)C1=C(C)[C@@H]2C[C@@]3(C1)[C@H](C)CC[C@H]3C2(C)C |  | inactive
13 | O=S(=O)(O)c1ccc2nc(-c3ccccc3)[nH]c2c1 |  | inactive
14 | Nc1ccc2cc3ccccc3cc2c1 |  | inactive
15 | CC(C)CCOCc1ccccc1 | 0.0084% (inactive) | 
16 | CC(C)C(=O)c1c(C(C)C)nn2ccccc12 | 1.12% [at 35.3 µM] (inactive) | 
17 | CC1=C(C=O)C(C)(C)CC=C1 | 4.46% (inactive) | 
18 | CC(=O)OCCOCCOCCOC(C)=O |  | inactive
19 | [Cl][In]([Cl])[Cl] |  | inactive
20 | CCCCCCCCCCCCCCCCCl | 0.939% [at 15.8 µM] (inactive) | 

Row | SMILES | activity change, negative = cytotoxic | Potency
21 | Cc1cc(OCCOCC[N+](C)(C)Cc2ccccc2)ccc1C(C)(C)CC(C)(C)C |  | 17.3 µM (active) and 21.3 µM (active)
22 | C=C(C)C(=O)O |  | inactive
23 | Nc1nc(=S)c2[nH]cnc2[nH]1 |  | inactive
24 | O=C(O)CCc1ccccc1 | 1.55% (inactive) | 
25 | N[C@@H]1CONC1=O | 4.72% [at 35.3 µM] (inactive) | 
26 | CC(C)CCCCCCc1ccc(O)cc1 | -25.1% (inactive) | 
27 | CCCNC(C)C(=O)Nc1ccccc1C (stereo not given) | 1.44% [at 35.3 µM] (inactive) | 
28 | OCCN1CCNCC1 |  | inactive
29 | CC(=O)O[C@]1(C(C)=O)CC[C@H]2[C@@H]3C[C@H](C)C4=CC(=O)CC[C@]4(C)[C@H]3CC[C@@]21C |  | inactive
30 | CC(C)(c1ccccc1)c1ccc(Nc2ccc(C(C)(C)c3ccccc3)cc2)cc1 | -21% (inactive) | 
31 | OCC(CO)N[C@H]1C[C@](O)(CO)[C@@H](O)[C@H](O)[C@H]1O | 1.3% [at 35.3 µM] (inactive) | 
32 | C=C(C)C1CC=C(C)C(OC(C)=O)C1 (stereo not given) |  | inactive
33 | CCCCC(CC)COC(=O)CC(C(=O)OCC(CC)CCCC)S(=O)(=O)O (stereo not given) |  | inactive
34 | CC(C)(C)NCC(O)COc1ccccc1OCC1CCCO1 (stereo not given) | 3.92% [at 35.3 µM] (inactive) | 
35 | CCCCOCCOC(=O)c1ccccc1C(=O)OCCOCCCC |  | inactive
36 | CCCCCCC(O)CCCCCCCCCCC(=O)O (stereo not given) |  | inactive
37 | CCCCCCCCCCCCc1ccccc1O |  | inactive and 34.7 µM (active)
38 | Cc1ccnc2c1NC(=O)c1cccnc1N2C1CC1 |  | inactive
39 | Oc1ccc(Cl)cc1Cc1cc(Cl)ccc1O | -29.9% [at 35.3 µM] (inactive) | 
40 | CCn1cc(C(=O)O)c(=O)c2cc(F)c(N3CCNC(C)C3)c(F)c21 (stereo not given) | 0.414% [at 35.3 µM] (inactive) | 
